Data taken from the supplement of paper PMC6555819.

What was measured:
Experiment in all cases: PBM binding z-score (relative to random genomic background probes); higher = stronger binding; sequences stand for … in GC…GCGATTGACAGCGTAGAATGAAGG
[1] = test system: FXR:RXRa (NR concentration 270 nM, RXRa partner concentration 90 nM)
How it was run: (§1)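 Probes were double-stranded and carried 34-nt variable regions with direct-repeat seeds, single-nucleotide variants, half-site ablations and random human genomic background sequences, printed on custom Agilent 4×180K protein-binding microarrays. Arrays were incubated 1 h with ligand-free nuclear receptor dimers in PBS pH 7.4, 2% milk, 0.02% Triton X-100, 1 mM DTT, 0.2 mg/mL BSA and 0.4 mg/ml salmon testes DNA. Antibodies against each partner (one per run) detected binding, and scanned fluorescence was regression-normalized. Binding z-scores use the random background probes as reference.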

[2] = test system: LXRa:RXRa (NR concentration 270 nM, RXRa partner concentration 90 nM)
How it was run: as §1

[3] = test system: LXRa homodimer (NR concentration 270 nM)
How it was run: as §1

[4] = test system: LXRb:RXRa (NR concentration 270 nM, RXRa partner concentration 90 nM)
How it was run: as §1

[5] = test system: LXRb homodimer (NR concentration 270 nM)
How it was run: as §1

[6] = test system: PPARa:RXRa (NR concentration 270 nM, RXRa partner concentration 90 nM)
How it was run: as §1

[7] = test system: PPARg:RXRa (NR concentration 180 nM, RXRa partner concentration 90 nM)
How it was run: as §1

[8] = test system: PPARg:RXRa 270nM:90nM, anti-RXR (NR concentration 270 nM, RXRa partner concentration 90 nM)
How it was run: as §1

[9] = test system: PPARg:RXRa 30nM:10nM, anti-RXR (NR concentration 30 nM, RXRa partner concentration 10 nM)
How it was run: as §1

[10] = test system: PPARg:RXRa 90nM:30nM, anti-RXR (NR concentration 90 nM, RXRa partner concentration 30 nM)
How it was run: as §1

[11] = test system: PPARg:RXRa DBDmut IVT, anti-RXR (DBD mutation: RXRa K156A/R161A, NR concentration 270 nM, RXRa partner concentration 90 nM)
How it was run: as §1

[12] = test system: PPARg:RXRa IVT, anti-PPARg (NR concentration 270 nM, RXRa partner concentration 90 nM)
How it was run: as §1

[13] = test system: PPARg DBDmut:RXRa IVT, anti-PPARg (DBD mutation: PPARg1 K132A/R137A, NR concentration 270 nM, RXRa partner concentration 90 nM)
How it was run: as §1

[14] = test system: PPARg DBDmut IVT, anti-PPARg (DBD mutation: PPARg1 K132A/R137A, NR concentration 270 nM)
How it was run: as §1

[15] = test system: PPARg homodimer (NR concentration 180 nM)
How it was run: as §1

[16] = test system: PXR:RXRa (NR concentration 270 nM, RXRa partner concentration 90 nM)
How it was run: as §1

[17] = test system: PXR homodimer (NR concentration 270 nM)
How it was run: as §1

[18] = test system: RARa:RXR (NR concentration 270 nM, RXRa partner concentration 90 nM)
How it was run: as §1

[19] = test system: RARa homodimer (NR concentration 270 nM)
How it was run: as §1

[20] = test system: RARb:RXRa (NR concentration 270 nM, RXRa partner concentration 90 nM)
How it was run: as §1

Row | Sequence | PBM binding z-score [1] | PBM binding z-score [2] | PBM binding z-score [3] | PBM binding z-score [4] | PBM binding z-score [5] | PBM binding z-score [6] | PBM binding z-score [7] | PBM binding z-score [8] | PBM binding z-score [9] | PBM binding z-score [10] | PBM binding z-score [11] | PBM binding z-score [12] | PBM binding z-score [13] | PBM binding z-score [14] | PBM binding z-score [15] | PBM binding z-score [16] | PBM binding z-score [17] | PBM binding z-score [18] | PBM binding z-score [19] | PBM binding z-score [20]
1 | TTACCAAGGTGAAAGGTCGATGATGCACGCCTTG | 3.03 | 2.42 | -0.187 | 2.14 | -0.613 | 4.95 | 8.4 | 7.54 | 6.44 | 7.87 | 2.4 | 4.78 | 0.899 | 1.64 | 2.36 | 3.08 | -0.143 | 4.99 | 0.188 | 2.98
2 | ATCTCTAGGTACAGATAGTTCAGTGAATGCAAAT | 0.079 | 0.141 | 0.396 | 0.242 | 0.548 | 0.12 | 0.349 | 0.108 | 0.29 | 0.33 | -0.154 | 0.347 | 1.38 | 1.2 | 0.865 | 0.698 | 1.5 | 0.218 | 0.726 | 0.832
3 | CCGACTGGGGCAAGGTTATCATAACGCACAGCCA | 0.246 | 0.372 | -0.203 | 0.586 | -1.17 | 1.56 | 2.69 | 3.04 | 0.861 | 2.36 | 3.18 | 3.27 | -0.411 | -0.512 | 0.593 | 0.253 | -0.27 | 0.986 | -0.0927 | 1.5
4 | CCTTCTGGGCCATCAGGTCATTGATATCAACGTT | 1.65 | 1.19 | 0.846 | 1.44 | 0.0435 | 2.69 | 2.21 | 3.33 | 1.09 | 2.63 | 4.77 | 5.03 | 0.4 | 0.236 | 1.37 | 1.64 | 0.618 | 2.31 | 0.159 | 2.28
5 | CCTAGTTGGTGAAGGTCACACACGCTATAGGTAC | 2.89 | 3.37 | 1.45 | 3.42 | 0.755 | 3.66 | 2.32 | 3.03 | 1.1 | 1.97 | 1.01 | 2.4 | 1.24 | 0.782 | 2.47 | 3.34 | 1.34 | 3.61 | 1.61 | 3.74
6 | CAAACTAGGTCACCGGAAGGTCAAAGGCCGCATG | 6.24 | 5.81 | 4.23 | 5.17 | 1.01 | 6.34 | 9.9 | 7.75 | 6.27 | 7.97 | 8.46 | 8.84 | 4.26 | 3.71 | 5.53 | 5.83 | 1.1 | 7.5 | 1.75 | 5.35
7 | TGTATTAGTTGATTAGGGCAACCGAAACAGCGGA | 0.242 | 0.0777 | 0.397 | 0.234 | 1.3 | 0.484 | 0.304 | 0.782 | 0.748 | 0.794 | 0.222 | 1.62 | 1.15 | 1.19 | 1.28 | -0.072 | 0.169 | 0.311 | 1.53 | 0.862
8 | ATCGAAAGGTCGGGGTGAGTATAGAGAAAGGGAA | 3.39 | 3.1 | 0.378 | 3.56 | 1.97 | 4.39 | 2.87 | 2.83 | 1.07 | 2.04 | 1.56 | 2.45 | 1.09 | 2.25 | 1.98 | 2.77 | 1.39 | 3.03 | 1.53 | 3.83
9 | GTACCAAGGTGAATAGGTGGTTGATGAGTAGGCG | 0.118 | 0.242 | -0.513 | -0.25 | -0.203 | 0.864 | 0.851 | 0.683 | 0.0319 | 0.389 | 1.79 | 1.93 | 0.268 | -0.307 | 0.741 | -0.428 | 0.469 | -0.021 | 0.656 | 1.21
10 | CGAACGAGGGCAGGAGTTGATAGCAAATGCCGAT | -0.327 | -0.217 | -0.463 | -0.569 | -1 | 0.441 | 1.17 | 1.46 | -0.21 | 1.07 | 1.98 | 1.44 | -0.723 | -0.762 | -0.323 | -0.216 | -0.229 | -0.159 | -0.0684 | 1.8
11 | GCTATTAGTTGAAAGGGAAACCGAATGATTCTCG | -0.0917 | -0.171 | 0.0809 | -0.236 | -0.289 | 0.000801 | 0.567 | 1.6 | 0.38 | 1.25 | 0.303 | 0.0307 | 0.646 | 0.468 | 0.766 | -0.0354 | 0.0349 | 0.204 | 1.17 | -0.128
12 | ACTCGGAGGACAAAGGTCAGACCTACGCCAGTGA | 4.44 | 4.05 | 2.02 | 3.64 | 0.528 | 4.93 | 7.6 | 6.95 | 4.94 | 6.85 | 0.683 | 3.73 | 0.128 | -0.307 | 3.27 | 4.16 | 0.401 | 5.43 | 1.5 | 4.5
13 | TGAATGAGGTTATAAGATCAGGGCACGTTGCAAA | 1.49 | 1.49 | 0.117 | 1.32 | 0.0684 | 2.9 | 1.62 | 1.95 | 0.914 | 1.63 | 1.2 | 2.64 | 0.65 | 0.308 | 0.364 | 1.19 | -0.152 | 1.77 | 0.42 | 1.48
14 | ATCGAAAGGTCGAAGGTGGGTATACCCACCCGAA | 4.08 | 3.18 | 0.0928 | 2.34 | 0.437 | 4.28 | 3.74 | 3.99 | 1.28 | 2.77 | -0.494 | 1.52 | 0.29 | 0.264 | 1.05 | 2.11 | -0.101 | 3.05 | -0.341 | 3.51
15 | TCTTATAGATCAGCAGGTTAAGAAAGCTGGCCAA | 0.0686 | 0.24 | -0.273 | 0.335 | -0.379 | 0.481 | -0.154 | 1.43 | 2.63 | 2.09 | 1.67 | 0.0176 | 0.00144 | -0.0268 | 0.0461 | 0.161 | -0.509 | 0.109 | -0.091 | 0.115
